# Compound activity (PubChem BioAssay)
# Pf apPOL block: Pf-apPOL inhibitors, biochemical, fluorescence | Recombinant Pf-apPOL, molecular beacon fluorescence, 1.5 h | inhibition, % at 10 µM | 210,000 compounds, 0.25% hits | Plasmodium falciparum apicoplast DNA polymerase (apPOL)
# mHTT-CaM PPI inh: mutant huntingtin-calmodulin interaction inhibitors – biochemical, AlphaScreen, primary screen. AlphaScreen His-mHTT/GST-CaM binding, luminescence. inhibition, % at 15 µM. 190,000 compounds, 3.6% hits. AID 1671202, 2021
# A number is an active result; - = inactive; . = no result shown; + = active, no number. The list is not random: actives were taken first. Their share in the collection is about 3.6%. Cut-off read from the data, not from the text of the source: active = inhibition above about 50%; inactive = the rest.
SMILES,Pf apPOL block,mHTT-CaM PPI inh
CCC(=O)N(C)CC(=O)N1N=C(c2ccc(F)cc2)CC1c1ccc(F)cc1 (stereo not given),-,66.1
COc1ccc(OC)c(NC(=O)c2c(NC(=O)CCC(=O)O)sc3c2CCCCC3)c1,-,53.7
COc1ccc(NC(=O)CSc2cccc3cccnc23)c([N+](=O)[O-])c1,-,-
Cc1cc(C=O)c(C)n1-c1ccc(F)c(Cl)c1,-,-
CC1C2NC(=O)N(Cc3ccccc3)C1(C)Oc1ccccc12 (stereo not given),-,68
CC(C)C(=O)N1CCc2c(c(C(=O)NCc3ccc(Cl)cc3)nn2C)C1,-,70.6
COc1c(S(=O)(=O)NCC23CC4CC(CC(C4)C2)C3)ccc(Cl)c1Cl,-,-
O=C(c1cccc2c1NC(c1ccc(Cl)cc1Cl)C1CC=CC21)N1CCOCC1 (stereo not given),-,-
CCCNC(=O)c1c[nH]c2ccc(S(=O)(=O)N(C)c3ccc(C)c(C)c3)cc2c1=O,-,-
O=C(NCc1ccccn1)c1sc2ccccc2c1Cl,-,-
CCSc1nnc(NC(=O)Cc2csc(NC(=O)c3cnccn3)n2)s1,-,88.4
c1ccc(CN2CCc3nc(Nc4ccc5c(c4)OCCO5)ncc3C2)cc1,-,-
Cc1ccnc(NC(c2cccc(C)n2)c2ccc3cccnc3c2O)c1 (stereo not given),-,87.0
O=C(Cn1[nH]c2c(cnc3ccc(Cl)cc32)c1=O)Nc1ccc(F)cc1F,-,66
CCCC(=O)N1CCCC(COc2ccc(C(=O)NC(C)C)cc2)C1 (stereo not given),-,-
COc1cc(OC)c(OC)cc1CN1CCc2nc(Nc3ccc4c(c3)OCO4)ncc2C1,-,50.3
COc1ccc(N2CCN3c4cc(OC)ccc4CC(C(=O)NC4CC4)C3C2)cc1 (stereo not given),-,-
COc1ccccc1CC(=O)NCCc1ccccc1,-,62.6
COc1ccc(-n2c(SCC(=O)NC3CCCCC3)nc3n[nH]c(C)c3c2=N)cc1,-,79
Cc1ccc(S(=O)(=O)N2CCCC2c2nc(-c3cccc(Cl)c3)no2)cc1C (stereo not given),-,-
CC(CCc1ccccc1)NC(=O)CC1CCN(C(=O)C2CCCCC2)CC1 (stereo not given),-,57
C[C@H](c1ccccc1)N1C[C@H](COCc2ccccc2)Oc2cc(N3CC[C@@H](O)C3)ccc2S1(=O)=O,-,54
Cc1ccc(S(=O)(=O)N2CC=C(c3cn(C)c4ncccc34)CC2)cc1Cl,-,65
Cc1ccc(NC(=O)N2CCC(N3CCN(Cc4ccccc4)C3=O)CC2)cc1C,-,-
CC(=O)NC(c1ccccc1Cl)c1cc([N+](=O)[O-])c2cccnc2c1O (stereo not given),-,100.0
SMILES,Pf apPOL block,mHTT-CaM PPI inh
COc1ccc(OC)c(NC(=O)c2c(NCc3ccncc3)sc3c2CCC3)c1,-,88.0
O=C(Nc1nc2c(s1)CCCC2)c1coc(NC(=O)c2cccs2)n1,-,-
Cc1nc(C)c(-c2nnc(NC(=O)C3CC(=O)N(c4ccc(F)cc4)C3)o2)s1 (stereo not given),-,97
COc1ccc(OC)c(CNS(=O)(=O)c2ccccc2Br)c1,-,-
Cc1cc(C)n(-c2ccnc(NCc3ccc(F)cc3F)n2)n1,-,-
O=C(CN(Cc1ccccc1Cl)S(=O)(=O)c1ccc(Cl)cc1)NCc1cccnc1,-,-
COc1ccc2nc(NC(=O)C3CC(=O)N(c4cccc(NC(C)=O)c4)C3)sc2c1 (stereo not given),-,-
Cc1ccc(NC(=O)CN(C)S(=O)(=O)c2ccc3[nH]c4c(c3c2)CCCC4)c(Cl)c1,-,-
CC1(C(=O)NCc2ccccc2)CCC(=O)N1CCc1ccco1 (stereo not given),-,-
O=C(c1ccccc1)N1CCCC2(CC(c3cccnc3)=CO2)C1 (stereo not given),-,97.0
COc1cccc(C(=O)Nc2cccc3cccnc23)c1,-,-
Cc1cccc(NC(=O)C(NS(=O)(=O)c2cccs2)C(C)C)n1 (stereo not given),-,-
COc1cccc(C2CC(c3cccc(Br)c3)Nc3ncnn32)c1OC (stereo not given),-,68
CN(C)N=C(NO)c1c(F)cccc1Cl,-,.
CCCCC[C@H](C)N1C[C@@H](COCc2ccccc2)Oc2cc(N3CCC[C@H]3CO)ccc2S1(=O)=O,-,-
CCCN1CCC(N2CCN(S(=O)(=O)c3ccc(Cl)cc3)CC2)CC1,-,-
Cc1ccc(C(=O)N2CCC(CCNS(=O)(=O)c3ccccc3Cl)CC2)cc1,-,-
CC1=C(C)CC2C(=O)C3=C(C(=O)C2C1)C1c2ccccc2C3c2ccccc21 (stereo not given),-,61
Cc1cc(S(=O)(=O)N=C2C=CC(=O)c3ccccc32)ccc1Cl,-,90.0
O=C(CSc1nc2c(c(=O)n1-c1ccc(F)cc1)SCC2)NCc1ccccc1,-,-
CC(=O)Nc1ccc(S(=O)(=O)Oc2c(Cl)cc(C)cc2Cl)cc1,-,.
Cc1cccc(-c2nccc(C3CCCN(C(=O)Cc4cccc(F)c4)C3)n2)c1 (stereo not given),-,-
O=C(CN1C(=O)CCC1=O)Nc1nc(-c2cc([N+](=O)[O-])cs2)cs1,-,-
CCOC(=O)c1ccc(NC(=O)CN2N=NC3C(=O)N(c4ccc(F)cc4)C(=O)C32)cc1 (stereo not given),-,-
Cc1cccc(NC2CCS(=O)(=O)C2)c1 (stereo not given),-,-
SMILES,Pf apPOL block,mHTT-CaM PPI inh
COc1ccccc1-c1nc(C2CCN(C(=O)c3cccc4[nH]ccc34)CC2)no1,-,-
CCC(Sc1nc2n[nH]c(C)c2c(=N)n1-c1cccc(Cl)c1C)C(=O)NCCOC (stereo not given),-,-
CC1CN(C(=O)c2ccsc2)CC1c1nc(-c2ccncc2)no1 (stereo not given),-,-
CCC(NS(=O)(=O)c1cc(OC)ccc1OC)C12CC3CC(CC(C3)C1)C2 (stereo not given),-,-
Cc1ccc(-n2nc(C)c3sc(N4CCCN(C(=O)C5CCCC5)CC4)nc32)cc1,-,-
O=C1C(=O)N(Cc2ccc(Cl)c(Cl)c2)c2ccc([N+](=O)[O-])cc21,-,91
COc1ccc(C(=O)NNC(=O)c2ccc(-n3c(C)ccc3C)cc2)cc1OC,-,.
S=c1[nH]nc(-c2ccccn2)n1/N=C/C=C/c1ccco1,.,+
Cc1ccc(Nc2cc(C)c(O)c(C)c2)cc1,-,84
COc1ccc([N+](=O)[O-])cc1NC(=O)Cc1ccc(OC)c(OC)c1,-,-
CCCCNC(=O)C1(O)c2cc(Br)ccc2NC(=O)N1c1ccc(OCC)cc1 (stereo not given),-,-
COc1ccc(-c2noc(-c3ccc(N4CCc5ccccc5C4)nc3)n2)cc1,-,-
Cc1cc(/C=C2\SC(=O)NC2=O)c(C)n1-c1ccc(I)cc1,-,-
Cn1nc(-c2nc(C3CC3)no2)c2c1CCN(C(=O)c1ccco1)C2,-,-
Cc1ccnc(N2CCCC(C(=O)NCCN3CCC(C)CC3)C2)n1 (stereo not given),-,-
Cc1cc(OC(=O)C(C)C)cc2c1C(=O)C(=Cc1cccnc1)O2,-,-
CCC(C)Nc1ncnc2c1cnn2-c1ccc(Cl)cc1 (stereo not given),-,-
